Compounds without any hit were thinned out: in the full panel of roughly 83,000, 20% have a hit.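 Compound tested at a single concentration for 48 hours in 96-well plates; a percent growth value below 10 was scored as active.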 Values without a mark were called inactive. The source made the active and inactive calls.

Common to all, as to assay: NCI-60 one-dose screen, 48 h (100 = growth as untreated, 0 = no growth, -100 = all killed)
Common to all, as to conditions: 10 µM unless noted

Experiment [1] deals with HCT-15 colon.
Experiment [2] has as its system HT29 colon.
Experiment [3] relates to SNB-75 CNS.
Experiment [4] concerns SNB-19 CNS.
Experiment [5] relates to U251 CNS.
Experiment [6] relates to PC-3 prostate.
The subject of experiment [7] is SK-MEL-5 melanoma.
Experiment [8] has as its system UACC-62 melanoma.
Experiment [9] has as its system LOX IMVI melanoma.
Experiment [10] deals with SK-MEL-28 melanoma.

As for `CCn1cc(-c2ccnc(NCCNS(=O)(=O)c3ccc(Br)cc3)c2)c(-c2cccc(OC)c2)n1`, the growth is 69.2% in experiment [1]; 56.5% in [2]; 81.7% in [3]; 83.2% in experiment [4]; 58.8% in [5]; 41.7% in experiment [6]. Besides, the growth in experiment [7] is 64%; in experiment [8], 71%; in experiment [9], 94.2%; in experiment [10], 100%.

Take `Cc1cnc(N)nc1OCCNC(=O)c1cccc(-c2ccc(S(=O)(=O)Nc3ccc4c(c3)N(C(=O)C3CC3)CCC4)cc2)c1`: the growth was 96.4% in experiment [1]; 80.5% in experiment [2]; 57.3% in [3]; 75.5% in [4]; 88.4% in experiment [5]; 53.5% in [6]. The growth in [7] is 23.8%; in experiment [8] it was 48.1%; in [9] it was 88.5%; in experiment [10], 88.6%.

As for `O=C(N/N=C1\c2ccccc2-c2cccc(C(=O)O)c21)c1ccc(O)cc1`, the growth in experiment [1] was 107%; in [2] it was 98.3%; in experiment [3] it was 74%; in experiment [4] it was 96.3%; in [5], 101%; in experiment [6], 92.1%. In addition, the growth in [7] was 99.1%; in [8], 93.8%; in experiment [9], 98.9%; in experiment [10], 102%.

As for `CSc1nc2sc3cc(Cl)c(Cl)cc3n2c(=N)c1C#N`, the growth in [1] was 104%; in experiment [2] it was 94.6%; in experiment [3], 69.2%; in experiment [4], 100%; in [5] it was 105%; in [6], 97.6%. Moreover, the growth in [7] is 86.4%; in [8] it was 82.2%; in experiment [9], 94.5%; in experiment [10] it was 108%.

Regarding `O=C1COCCN1c1ccc(NCc2cn(Cc3ccc(F)cc3)c3ccccc23)cc1`, the growth in [1] was 61.9%; in experiment [2], 34.8%; in experiment [3] it was 65.3%; in experiment [4], 92.2%; in [5], 55.9%; in experiment [6], 93.3%. The growth in experiment [7] was 27.3%; in [8], -65.8% (active); in [9], 83.9%; in experiment [10], 87.6%.

Regarding `O=[N+]([O-])c1cc([N+](=O)[O-])c(NN=C(c2ccc(O)cc2)c2ccc(O)cc2)cc1Cl`, the growth was -85.8% (active) in [1]; -82.6% (active) in experiment [2]; -15.6% (active) in experiment [3]; 89.4% in [4]; -99.9% (active) in experiment [5]; -80.8% (active) in [6]. The growth is 59.5% in experiment [7], 18.4% in experiment [8], -94% (active) in [9] and -90.3% (active) in experiment [10].

Regarding `O=C1NC(=O)C(Cc2ccccc2)(Cc2ccccc2)N1`, the growth is 102% in [1]; 94.1% in [2]; 85.2% in [3]; 95.2% in experiment [4]; 101% in [5]; 83.2% in experiment [6]. In addition, the growth in [7] was 94.3%; in experiment [8], 97%; in experiment [9], 89.4%; in experiment [10], 119%.

Take `COc1cc2c(O)n(CCCN3CCOCC3)c3c4cnc5cccc(c(=O)c3c2cc1OC)c54`: the growth is 57.4% in experiment [1]; 29.2% in [2]; 38.9% in [3]; 19.4% in [4]; 16.9% in experiment [5]; 30.6% in [6]. Moreover, the growth in experiment [7] was 20.9%; in experiment [8], 10.5%; in experiment [9] it was 11.3%; in experiment [10], 66.2%.

As to `C=C1C(=O)O[C@H]2[C@H]1CC/C(COC(=O)NCc1ccc(Cn3c(=O)sn(-c4ccc(Cl)cc4)c3=O)cc1)=C\CC[C@@]1(C)O[C@@H]21`, the growth is 54.5% in experiment [1]; 37.8% in experiment [2]; 79.7% in [3]; 91.9% in experiment [4]; 90.2% in experiment [5]; 76.2% in [6]. The growth in experiment [7] was 97.6%; in experiment [8], 76.5%; in experiment [9], 58.4%; in experiment [10], 101%.

With `CCOc1ccccc1/C=N\Nc1ccc(S(=O)(=O)c2ccc(N/N=C/c3ccccc3OCC)cc2)cc1`, the growth in experiment [1] is 82.9%; in experiment [2], 108%; in experiment [3] it was 80.8%; in experiment [4], 93.5%; in experiment [5], 94.8%; in [6], 87%. Besides, the growth in [7] was 100%; in experiment [8], 85%; in experiment [9] it was 92.5%; in [10], 100%.

With `COC(=O)C(=Cc1ccccc1[N+](=O)[O-])C(=O)OC`, the growth in [1] is 19.8%; in experiment [2] it was 21.3%; in experiment [3], 33.5%; in [4], 88.9%; in experiment [5], 23.7%; in experiment [6] it was 40.4%. Moreover, the growth in experiment [7] is 49.1%; in experiment [8] it was 19.6%; in [9] it was 10.7%; in experiment [10], 36.4%.

On to `Cc1cc[n+](CCCCCCCCCC[n+]2ccc(C)cc2)cc1`, for which the growth was 103% in [1]; 84.3% in [2]; 95.3% in experiment [3]; 104% in [4]; 105% in experiment [5]; 87.6% in experiment [6]. Moreover, the growth was 92.8% in experiment [7], 92.6% in experiment [8], 91.4% in experiment [9] and 101% in [10].
